Screening results as filed in PubChem BioAssay.
In the library only some 12% were active in any assay of this set; here they are far more common.
BAZ2B block – qHTS Assay for Inhibitors of BAZ2B | Bromodomain adjacent to zinc finger domain protein 2B (Homo sapiens), Q9UIF8 | AlphaScreen BAZ2B-H3K14Ac peptide displacement | Potency, µM (series often up to 114 µM), for the others: top-dose activity change, negative = inhibition, actives largely listed as inhibitors | 360,000 tested, 4.4% active; also: potency is read from the fitted curve at half-maximal effect; % is scaled to controls: 0 for no effect and ±100 for the full control effect; nearly all actives have a fitted effect of over 60% in size
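Complex of BAZ2B and biotin-H3K14Ac (50 nM apiece) forms over 30 min at RT, then faces library compounds up to 110 uM for another 30 min; AlphaScreen beads added, 20 min dark incubation, luminescence read.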
PI5P4K alpha inh – qHTS for Inhibitors of phosphatidylinositol 5-phosphate 4-kinase (PI5P4K); PI5P4Kalpha enzyme, ADP-Glo luminescence, 60 min; active compounds read low; 330,000 tested, 1.2% active; max response, %; AID 652105, 2013; active = max response of -50% or lower; inconclusive = between -30% and -50%; inactive = -30% or higher; also: value at the top dose of about 77 µM; % is scaled to controls: 0 for no effect and ±100 for the full control effect
Target sequence (P48426 whole entry, looked up): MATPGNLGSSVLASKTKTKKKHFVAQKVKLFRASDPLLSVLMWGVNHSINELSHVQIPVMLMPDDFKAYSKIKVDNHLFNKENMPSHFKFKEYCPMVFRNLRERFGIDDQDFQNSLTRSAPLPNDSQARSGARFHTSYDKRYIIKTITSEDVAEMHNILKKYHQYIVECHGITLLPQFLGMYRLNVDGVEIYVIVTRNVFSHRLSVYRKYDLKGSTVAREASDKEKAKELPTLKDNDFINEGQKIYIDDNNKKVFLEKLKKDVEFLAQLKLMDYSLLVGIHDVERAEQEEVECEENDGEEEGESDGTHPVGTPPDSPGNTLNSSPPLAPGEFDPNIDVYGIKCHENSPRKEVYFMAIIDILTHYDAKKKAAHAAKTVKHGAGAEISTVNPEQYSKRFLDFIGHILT
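Enzyme plus substrate dispensed, test compounds pinned in, then ATP (5 microM final) added. After 60 min at RT, ADP-Glo reagent 1 for 45 min and reagent 2 for 30 min preceded luminescence imaging.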
G9a inh – qHTS Assay for Inhibitors of Histone Lysine Methyltransferase G9a; Histone-lysine N-methyltransferase EHMT2 (Homo sapiens), Q96KQ7; G9a H3K9 monomethylation, AlphaScreen, 2 h; Potency, µM (series often up to 102 µM), without a hit: at the highest dose activity, negative = inhibition, actives largely listed as inhibitors; 350,000 tested, 8.8% active; also: potency is read from the fitted curve at half-maximal effect; % is scaled to controls: 0 for no effect and ±100 for the full control effect; nearly all actives have a fitted effect of over 75% in size
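Enzyme 20 nM + cpd, 15 min RT; add b-H3K9 pep 500 nM / SAM 20 uM; 2 h RT; anti-H3K9me1 Ab 0.5 ug/mL + SA donor / anti-rabbit acceptor beads 20 ug/mL each, 10 min; AlphaScreen read.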
JMJD2A Tudor inh – qHTS Assay for Inhibitors of JMJD2A-Tudor Domain; Lysine-specific demethylase 4A (Homo sapiens), O75164; AlphaScreen JMJD2A-Tudor / H3K4me3 peptide binding; Potency, µM (series often up to 114 µM), inactives show at the highest dose activity change, negative = inhibition, most hits filed as inhibitors; 390,000 tested, 4.4% active; AID 504339, 2011; also: potency is read from the fitted curve at half-maximal effect; % is scaled to controls: 0 for no effect and ±100 for the full control effect; nearly all actives have a fitted effect of over 50% in size
PLK1 PBD inh – qHTS for Inhibitors of PLK1-PDB (polo-like kinase 1 - polo-box domain): Primary Screen. AID 720504, 2013. Potency, µM, without a hit: max response, negative = inhibition, most hits filed as inhibitors. 360,000 tested, 2.8% active. Serine/threonine-protein kinase PLK1 (Homo sapiens), P53350. Plk1 PBD binding of FITC phosphopeptide, fluorescence polarization; also: potency is read from the fitted curve at half-maximal effect; series mostly up to about 57 µM; % is scaled to controls: 0 for no effect and ±100 for the full control effect; nearly all actives have a fitted effect of over 65% in size
HP1b binding inh – HTS for Inhibitors of HP1-beta Chromodomain Interactions with Methylated Histone Tails. AlphaScreen HP1-beta / biotin-H3K9me3 peptide binding. Potency, µM (top dose mostly 114 µM), without a hit: at the highest dose activity change, negative = inhibition, hits mostly inhibitors. 390,000 tested, 0.56% active; also: potency is read from the fitted curve at half-maximal effect; nearly all actives have a fitted effect of over 70% in size
Target sequence (P83916 whole entry, looked up): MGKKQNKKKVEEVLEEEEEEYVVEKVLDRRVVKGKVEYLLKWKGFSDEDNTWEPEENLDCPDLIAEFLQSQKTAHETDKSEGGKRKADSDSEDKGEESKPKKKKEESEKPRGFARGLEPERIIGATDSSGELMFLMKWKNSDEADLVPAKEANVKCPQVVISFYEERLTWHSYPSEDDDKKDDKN
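HP1-beta protein (50 nM final) preincubated 30 min at room temperature with biotinylated H3(1-18)K9me3 peptide (50 nM) in PBS pH 7.4, 0.01% Tween-20, then compound added for 30 min. AlphaScreen streptavidin donor/nickel chelate acceptor beads (10 ug/mL final), 30 min dark, luminescence read.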
An asterisk follows results filed as active; ? = inconclusive; . = no result given; [ ] = dose if it differs, or a comment. Unless noted, calls follow the shape of the dose curve; as a rule, active = well fitted curve in the direction sought with a large enough effect; inconclusive = small, poorly fitted or top-dose-only effect, or another doubt; inactive = no such curve, though single readings can be large; an effect the other way counts as inactive or inconclusive.

SMILES	BAZ2B block	PI5P4K alpha inh	G9a inh	JMJD2A Tudor inh	PLK1 PBD inh	HP1b binding inh
CC(=O)Oc1ccc(C(=O)O)cc1OC(C)=O	?	.	12%[59 µM]	-1%	-10%	48%
CCOC(=O)c1cc2c(N)c(C(=O)c3ccc(Br)cc3)sc2[nH]c1=O	-30%	?	50µM*	-15%	-8%	28%
Cc1cc(NC(=O)CSc2nc(-c3cccs3)cc(C(F)(F)F)n2)no1	-4%	.	-7%	-5%	-10%	18%
COc1ccccc1N1CCN(c2ncnc3c2cnn3-c2cc(Cl)ccc2C)CC1	-17%	.	-26%[59 µM]	-17%	.	15%
O=C1C2CCCCC2C(=O)N1c1ccc(NC2CCN(Cc3ccccc3)CC2)c([N+](=O)[O-])c1 (configuration not stated)	40µM*	1	?	45µM*	-1%	?
Cc1ccc(NC(=O)c2csnn2)c(C)c1	4%	4	14µM*	-18%[57.1 µM]	-10%	63%
O=S(=O)(c1ccc(Br)cc1)c1nc(-c2ccco2)oc1NCCCn1ccnc1	50µM*	-4	45µM*	?	-14%	-1%
O=S(=O)(c1ccccc1)N1CCC(N2CCCCCC2)CC1	?	-3	?	4µM*	-1%	?
COc1ccc(NC(=O)c2cc(-c3cc(F)ccc3OC(C)C)n[nH]2)c(C)c1	.	-1	.	.	4%	.
COc1ccc(C(=O)N2CCC[C@@]3(CCN(Cc4cc(C(F)(F)F)cc(C(F)(F)F)c4)C3)C2)cc1	.	.	-8%[12.7 µM]	.	.	.
COc1cc2c(cc1OC)-c1nnnn1C(C)(C)C2	-1%	.	-1%[59 µM]	-3%	-4%	39%
Cc1[nH]c2ccc(-c3n[nH]c(=S)n3-c3ccccc3)cc2c1C	-10%	-19	1.6µM*	56µM*	-14%	?
COc1cccc(CN2C(=O)[C@@H]3Cc4c([nH]c5ccccc45)C(C)(C)N3C2=O)c1	.	.	.	?	.	-12%
O=C(c1cc(Cl)ccc1F)N1CCCC(Nc2ccc3c(c2)OCCO3)C1 (configuration not stated)	?	5	79µM*	?	-8%	-13%
CCc1c(C)nc2ncnn2c1N1CCC(C(=O)NCc2cccc(OC)c2)CC1	-2%	.	-28%[12.7 µM]	?	27µM*	-17%
CN1N=C2c3ccccc3CCCC2C1c1ccc(F)cc1 (configuration not stated)	-20%	8	79µM*	-17%	1%	22%
Oc1ccc(N=Cc2cc(Br)c(N3CCOCC3)o2)cc1	-38%	-1	14µM*	?	0%	-17%
CCOC(=O)c1cnc2cc(-c3ccc(C)cc3)nn2c1C	.	3	.	.	-3%	.
CSc1ccc(CCNC(=O)c2ccc(-n3c(C)cc4c3CCCC4)cc2)cc1	-15%	.	-3%[59 µM]	-26%	.	27%
COc1ccc(CCNC(=O)c2ccc3nc(-c4ccco4)c(-c4ccco4)nc3c2)cc1OC	50µM*	-55*	?	?	27µM*	?
CCCCn1c(=N)n(CC(=O)c2ccco2)c2ccccc21	-7%	.	1%[12.7 µM]	-15%	2%	23%
Cc1c(NC(=O)C(C)OC(=O)c2ccc([N+](=O)[O-])cc2Cl)c(=O)n(-c2ccccc2)n1C (configuration not stated)	.	10	.	-22%	-2%	12%
O=c1nc(/C=C/c2ccc(O)c(O)c2)oc2ccccc12	?	?	40µM*	-29%	-4%	-6%
CC(C)CN1CCC(=O)N([C@H](CO)c2ccccc2)CC1	1%	-5	18%	-7%	-2%	24%
Cc1ccc(S(=O)(=O)N(CC(=O)NCc2ccco2)C2CCCCC2)cc1	-34%	.	?	-23%	-10%	9%
SMILES	BAZ2B block	PI5P4K alpha inh	G9a inh	JMJD2A Tudor inh	PLK1 PBD inh	HP1b binding inh
COC(=O)Nc1ccc(S(=O)(=O)NCc2ccccn2)cc1	-12%	1	14%	5.6µM*	-7%	-6%
O=C1SC(c2ccccc2)=C/C1=C\N1CCCCC1	50µM*	.	3%[0.0925 µM]	50µM*	-16%	?
COC(=O)c1nc(NC(C)=O)n[nH]1	4%	.	16µM*	.	.	.
CC1Cc2ccccc2N1C(=O)CSc1nnc(NC(=O)Cc2cccs2)s1 (configuration not stated)	?	?	20%[59 µM]	-29%[57.1 µM]	30µM*	-33%
c1ccc(CSc2nnc(Cc3ccccc3)o2)cc1	56%	-9	?	79µM*	?	46%
CCOc1ccc2nc(NC(=O)CS(=O)(=O)c3ccc(Cl)cc3)sc2c1	-14%	.	-27%[59 µM]	-31%	.	26%
N#CC1=C2C=CC=CN2CC1=O	50µM*	-9	4µM*	8.9µM*	-8%	-23%
O=C(O)CCNc1ccc(NCCC(=O)O)c2c1C(=O)c1ccccc1C2=O	11µM*	-68*	13µM*	22µM*	?	14µM*
COC(=O)c1cccc(Cn2c(Cl)c(/C=N/NC(=O)c3ccco3)sc2=O)c1	56µM*	-9	50µM*	-18%	-28%	37%
CC(NS(=O)(=O)c1ccc2c(c1)oc(=O)n2C)c1ccccc1 (configuration not stated)	-20%	3	-11%	-6%	6%	28%
O=S1(=O)c2ccccc2N(Cc2cccc(Cl)c2)c2ccccc21	-36%	.	-18%[59 µM]	-16%	.	25%
Cc1ccc(-c2c(C(=O)Nc3ccccc3C)c(C)[nH]c(=S)c2C#N)o1	79µM*	?	-130%	-4%[11.4 µM]	?	5%
Cc1ccc(O)c(NS(=O)(=O)c2cccc3nsnc23)c1	45µM*	-11	-31%[2.33 µM]	?	?	?
O=C(Cn1c(-c2cccs2)cc2cc(Cl)ccc21)N1CCN(c2ccccc2F)CC1	-1%	.	-6%[59 µM]	?	.	2%
